# CBX7 AlphaScr = inhibitors of human CBX7 binding to H3K27me3 peptide | O95931 | AlphaScreen His6-CBX7 / biotin-H3K27me3 peptide binding; hits give low values | normalised signal (fraction of DMSO) (no concentration beside the values) | 66,000 compounds, 1.1% hits; in the data active means normalised signal below about 0.5
# Target sequence (O95931 whole entry, looked up): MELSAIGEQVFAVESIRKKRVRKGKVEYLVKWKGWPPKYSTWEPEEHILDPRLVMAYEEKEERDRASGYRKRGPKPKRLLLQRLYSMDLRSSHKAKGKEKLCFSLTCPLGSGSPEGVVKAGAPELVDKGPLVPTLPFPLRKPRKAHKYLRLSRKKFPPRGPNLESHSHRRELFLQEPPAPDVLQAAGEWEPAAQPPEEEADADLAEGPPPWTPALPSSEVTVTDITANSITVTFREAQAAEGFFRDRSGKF
# A number is an active result; . = inactive. The entries come from a sample that favours hits as a whole.
SMILES,CBX7 AlphaScr
Cc1ccc2[nH]c3c(c2c1)CCCC3NCc1ccc(Cl)cc1 (stereo not drawn),0.49
Cc1ccc(-c2noc(CN3CCOCC3)n2)cc1,.
COc1cccc(CNC(=O)CCc2cn(Cc3ccc(C)cc3)c3ccccc23)c1,.
Cc1cccc(-n2c(Cc3cc(=O)[nH]c(=O)[nH]3)nnc2SCC(=O)Nc2ccccc2F)c1,.
COc1ccc(-c2csc(Nc3cccc(C(C)=O)c3)n2)cc1OC,.
CC1CCCCN1CCCNC(=O)CN1N=C(c2ccccc2)CCC1=O (stereo not drawn),.
O=C(Nc1cccc2cccnc12)c1ccccc1O,.
CCCn1cnc2cc(NCc3ccccn3)ccc21,0.35
CCCCN(CC)S(=O)(=O)c1ccc(C(=O)Nc2nnc(COC)o2)cc1,0.0616
CN(C1CCCCC1)S(=O)(=O)c1ccc(C(=O)Nc2nnc(-c3ccccc3Cl)o2)cc1,.
CCN(c1ccccc1)S(=O)(=O)c1ccc(C(=O)Nc2nnc(COC)o2)cc1,.
CCCCN(CCCC)S(=O)(=O)c1ccc(C(=O)Nc2ccccc2-c2nc3ccccc3[nH]2)cc1,.
N#Cc1nc(COc2cccc(Cl)c2)oc1N1CCCCCC1,0.45
CCOc1cccc(CN2C(=O)c3ccccc3C2C(=O)NCc2cccnc2)c1 (stereo not drawn),.
Cc1cc(C)n(-c2nc3ccccc3nc2Nc2ccc(N3CCCCC3)cc2)n1,0.42
COc1ccc(C2(C(=O)Nc3ccc(C)c(C)c3)CCOCC2)cc1OC,.
CCOc1ccc(N2CCc3c2nc2ccc(Br)cc2c3N)cc1,0.21
Cc1noc(C)c1S(=O)(=O)N1CCC(C(=O)N2CCCCC2)CC1,.
COc1ccc(C2=NOC(C(=O)NC(C)c3ccccc3)C2)cc1 (stereo not drawn),.
Cc1ccc(NC(=O)C2CCCN(C(=O)c3cnn(-c4ccccc4)c3-n3cccc3)C2)c(Cl)c1 (stereo not drawn),.
CCOC(=O)c1cnc2ccccc2c1Nc1ccc(I)cc1,.
CC(C)n1cnc2cc(NCc3nc4ccccc4n3C)ccc21,.
O=C(c1ccc2c(c1)N(Cc1ccc(C(F)(F)F)cc1)C(=O)c1ccccc1S2)N1CCCCC1,.
Cc1cc(C(=O)Nc2ccc(OC(F)(F)F)cc2)on1,.
COc1cccc(-c2nc(SCC(=O)NC3CCCC3)c(-c3ccc(C)cc3)[nH]2)c1,.
SMILES,CBX7 AlphaScr
CCOc1ccc(NC2c3ncccc3C(=O)N2Cc2ccc(F)cc2)cc1 (stereo not drawn),0.497
COc1ccccc1NC(=O)c1cnc2sccn2c1=O,.
OCCNc1ncnc2c1cnn2-c1ccc(Cl)cc1,.
O=C(c1cc2n(n1)C(C(F)(F)F)CC(c1ccccc1)N2)N(Cc1ccccc1)Cc1ccccc1 (stereo not drawn),.
CCCn1cc(C2CC(=O)N(c3ccc(Br)cc3)C2=O)c2ccccc21 (stereo not drawn),.
CC(=O)c1cccc(NS(=O)(=O)c2ccc3c(c2)CCN3C(=O)C2CC2)c1,.
CCCCn1cnc2cc(NCc3ccc(Cl)cc3)ccc21,0.22
Cc1nn(CC(=O)NCC2CCCO2)c2ccccc12 (stereo not drawn),.
CCOc1ccccc1NS(=O)(=O)c1ccc2c(c1)CC(C)N2C(C)=O (stereo not drawn),.
COc1ccc(N2CCC(CNS(=O)(=O)c3cccc(Cl)c3)C2)cc1 (stereo not drawn),0.474
COc1ccc(-c2c(C)nn3c(NCc4ccc(F)cc4)cc(C)nc23)cc1OC,.
Clc1ccc2nc(-c3ccsc3)c(Nc3ccccc3)n2c1,.
C#CCOc1ccc(-c2nnc(Nc3cccc(O)c3)c3ccccc23)cc1,.
CCOc1ccc(-n2nc(C(=O)NCCN(C)C)c3ccccc3c2=O)cc1,.
COc1ccc(OCC(O)Cn2c(=N)n(CCN3CCOCC3)c3ccccc32)cc1 (stereo not drawn),.
Cc1ccccc1NC(=O)C1c2ccccc2C(=O)N2CCc3ccccc3C12 (stereo not drawn),.
COc1ccccc1-c1cc2nc(C)c(CCC(=O)Nc3ccc(Br)cc3)c(C)n2n1,.
Brc1ccc2[nH]c3c(c2c1)CCCC3NCc1ccccc1 (stereo not drawn),.
COc1ccc(OC2C(=O)N(c3cccc(Cl)c3)C2c2ccc3c(c2)OCO3)cc1 (stereo not drawn),.
CCn1c(C(Cc2ccccc2)NC(=O)c2ccccc2)nc2ccccc21 (stereo not drawn),.
Cc1cc2ncn(C(C)c3ccccc3)c2cc1C (stereo not drawn),.
CC1CCN(c2oc(COc3cccc(Cl)c3)nc2C#N)CC1,.
Cc1ccc(NC2c3ccccc3C(=O)N2c2ccc(Cl)cc2)c(C)c1 (stereo not drawn),.
Cc1ccc(S(=O)(=O)N2CCC(C(=O)N3CCC(Cc4ccccc4)CC3)CC2)cc1,.
COc1ccc(Cc2noc(-c3cc(-c4ccncc4)nc4ccccc34)n2)cc1,0.49
SMILES,CBX7 AlphaScr
O=C(CN1C(=O)CSc2ccccc21)NCCN1CCOCC1,0.479
COCCN(CCOC)S(=O)(=O)c1ccc(C(=O)Nc2nc(-c3ccc(OC)cc3)cs2)cc1,.
CC(C)CCn1c(COc2ccc(Cl)cc2)nc2ccccc21,.
CCc1ccc(CNC(=O)CCc2cn(Cc3ccccc3)c3ccccc23)cc1,.
O=C(NCc1ccccn1)c1ccc2c(=O)n(CCc3ccccc3)c(=O)[nH]c2c1,.
CCCCOc1cccc(-c2nc3c(C(=O)OC)c[nH]n3c2NC2CCCCCC2)c1,0.46
COc1cc(OC)cc(-c2nc3nc(C)c(CCC(=O)NC4CCCCC4)c(C)n3n2)c1,.
Cc1cccc(C)c1Nc1nc2nonc2nc1Nc1ccccc1,.
